# High-throughput results from PubChem.
# Compounds with a hit are over-represented: about 4.5% of the library has one in this group of screens.
# ssDAF-12 act – activators of S. stercoralis DAF-12 nuclear receptor; HEK293 ssDAF-12/GRIP1 lit1-tk-luc reporter, luminescence; % of 3 µM dafachronic acid response; AID 652126; 370,000 tested, 1% active; activation, % at 6.8 µM;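 active = activation above the mean over all tested compounds plus 3 SD, cut at about 0.9% in these data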;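 note: 0% = DMSO-only wells and 100% = 3 µM delta7-dafachronic acid wells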
# hgDAF12 agonist – hgDAF-12 agonism, primary luciferase screen. HEK293 GAL4-hgDAF12 UAS-luciferase reporter, agonist luminescence; normalized to butyrate control. activation, % at 6.8 µM. 370,000 tested, 1.8% active;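 active = activation above a cutoff set at the mean of all screened compounds plus 3 SD, cut at about 10% in these data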;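 note: 0% = DMSO wells and 100% = sodium butyrate wells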
# hcDAF12 agonist – activates DAF-12 receptor from parasite H. contortus; HEK293 hcDAF-12 lit1-tk-luc reporter, luminescence; 0% DMSO, 100% Δ7-dafachronic acid; 370,000 tested, 1.4% active; activation, % at 6.8 µM;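 active = activation above the mean of all tested compounds plus 3 SD, cut at about 5.5% in these data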;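 note: 100% = response to 3 µM Δ7-dafachronic acid high control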
# GAA850 FXN act – increases GAA850 frataxin promoter reporter activity. activation, % at 6 µM. AID 540364. HEK293 lucGAA850 FXN promoter luciferase reporter, 24 h; percent of 10 µM SAHA response. 360,000 tested, 0.56% active;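 active = activation above the average of all compounds screened plus 3 SD, cutoff fixed separately per campaign, cut at about 7.5% in these data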;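 note: 0% = DMSO wells and 100% = 10 µM SAHA wells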
# DAX1 inh-1 – blocks DAX1 repression of SF-1 activated StAR promoter | AID 652010 | 370,000 tested, 1.1% active | inhibition, % at 6.8 µM | HEK293T StAR-luciferase reporter, SF-1/DAX-1 repression relief;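 active = inhibition above the mean over all tested compounds plus 3 SD, cut at about 3.6% in these data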;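 note: 0% = DAX-1 cells with DMSO and 100% = cells lacking DAX-1 with DMSO; higher inhibition means more luminescence from relief of DAX-1 repression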
# DAX1 inh-2 – NR0B1 (DAX1) inhibition | P51843 | HEK293 Gal4-DAX1 luciferase reporter, luminescence | inhibition, % at 6.75 µM | 340,000 tested, 0.99% active | AID 504766;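 active = inhibition above the mean over all tested compounds plus 3 SD, cut at about 4.2% in these data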;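 note: 0% = DAX1-transfected cells with DMSO and 100% = empty-vector control cells with DMSO; inhibition shows as a rise in luminescence from relieved DAX1 repression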
# LXR ag – LXR-beta agonism as hcDAF-12 counter-screen. shares compounds with hcDAF12 agonist. HEK293 Gal4-LXR tk-luc reporter, luminescence, 24 h; normalized: DMSO 0%, positive control 100%. activation, % at 6.8 µM. 3,400 tested, under 10 active;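 active = mean percent activation of the reporter above a cutoff set as the average over tested compounds plus their standard deviation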
# Target sequence (P55055 whole entry, looked up, the tested form may be a part): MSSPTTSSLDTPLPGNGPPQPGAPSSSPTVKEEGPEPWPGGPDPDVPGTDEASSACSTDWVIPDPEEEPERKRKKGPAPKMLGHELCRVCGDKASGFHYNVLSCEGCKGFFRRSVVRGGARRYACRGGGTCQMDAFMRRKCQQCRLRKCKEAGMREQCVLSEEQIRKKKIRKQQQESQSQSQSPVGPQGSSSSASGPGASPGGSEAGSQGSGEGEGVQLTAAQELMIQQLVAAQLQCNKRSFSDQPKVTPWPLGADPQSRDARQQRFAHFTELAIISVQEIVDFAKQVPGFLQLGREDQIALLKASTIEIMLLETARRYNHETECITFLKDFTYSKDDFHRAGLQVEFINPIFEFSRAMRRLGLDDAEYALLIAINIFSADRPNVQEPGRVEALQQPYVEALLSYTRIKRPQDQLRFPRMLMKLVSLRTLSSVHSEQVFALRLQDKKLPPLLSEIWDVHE
# hcDAF12 conf – hcDAF-12 agonism, confirmation assay; shares compounds with hcDAF12 agonist; HEK293 hcDAF-12 lit1-tk-luc reporter, luminescence; % of Δ7-dafachronic acid response; activation, % at 6.8 µM; 3,400 tested, 61% active;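 active = mean activation across triplicate tests above the threshold derived from the earlier primary screen, cut at about 5.5% in these data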;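 note: 0% = DMSO only wells and 100% = 3 µM Δ7-dafachronic acid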
# Starred values were filed as active, the others as inactive; . = no result given.
SMILES,ssDAF-12 act,hgDAF12 agonist,hcDAF12 agonist,GAA850 FXN act,DAX1 inh-1,DAX1 inh-2,LXR ag,hcDAF12 conf
O=C(c1ccc(Cl)cc1)N1CCC(Oc2cccnc2)CC1,-2,3,0,.,0,.,.,.
COc1ccc(C(OCC(O)CN2CCC(O)CC2)c2ccc(OC)cc2)cc1 (configuration not stated),0,3,10*,0,1,0,0,0
Nn1c(-c2cccs2)nc2sc3c(c2c1=O)CCCC3,2.0*,12*,21*,4,1,4,1,11*
CCC(C)Nc1nc(-c2c[nH]c3ccccc23)cs1 (configuration not stated),1,7,8.8*,2,0,1,0,5
Clc1nc(-c2ccccn2)nc2scc(-c3ccccc3)c12,0,14*,12*,5,2,1,1,6.6*
O=C(/C=C/c1c[nH]c2ccccc12)c1cccc2ccccc12,0,4,11*,0,0,0,0,3
CC[C@]12c3[nH]c4cc(-c5ccco5)ccc4c3CCN1C(=O)[C@@H](CC(=O)NCc1ccco1)C[C@@H]2C(=O)N1CCN(C(=O)c2ccco2)CC1,0,-2,-2,-2,0,-1,.,.
c1ccc(-c2cnc(CSc3nnc4ccccn34)o2)cc1,0,12*,8.5*,3,3,2,1,5.8*
O/N=C1\CC/C(=N\O)c2nn(-c3ccccc3Cl)nc21,-2,1,0,2,-1,0,.,.
O=C(/C=C(\Nc1cccc(F)c1)c1ccccc1)c1ccccc1,-1,5,0,.,2,.,.,.
COc1cc(NC(=O)C2CCCN(S(=O)(=O)c3cccc4cccnc34)C2)cc(OC)c1 (configuration not stated),-2,-5,-4,.,-2,.,.,.
CN(C)/C=C/C(=O)c1cnc(-c2ccccc2)s1,-1,1,-1,2,1,0,.,.
COC(=O)C1CN(Cc2ccc(C)cc2)CCS(=O)(=O)N1Cc1cn(Cc2ccc(F)cc2)nn1 (configuration not stated),-1,2,-3,.,-1,.,.,.
C/C=C/c1ccccc1OCCCN1CCC(C(O)(c2ccccc2)c2ccccc2)CC1,-1,-1,0,.,0,.,.,.
N#C/C(=C\c1ccc(N2CCOCC2)o1)c1nc2ccccc2[nH]1,0,-1,11*,1,3,3,2,5.9*
CCOC(=O)N1N=C(c2ccc(C)cc2)CC1(O)C(F)(F)F (configuration not stated),0,11*,8.1*,2,4.3*,-1,1,8.0*
CCN1Cc2nnn(Cc3ccccc3)c2-c2cc(F)ccc2S1(=O)=O,-1,0,0,.,0,.,.,.
Cc1ccc(C(=O)/C=C/c2ccccc2[N+](=O)[O-])cc1,-1,9,4,3,2,1,.,.
C/C(N)=C(/C#N)C(=O)CSc1nnnn1-c1ccc(C)cc1,0,5,7.0*,1,0,0,0,5
CCN1CCCCC(NC(=O)c2cccc(C(F)(F)F)c2)C1=O (configuration not stated),-1,-1,-1,.,-1,.,.,.
CSc1nnc(-c2cc3c(s2)-c2ccccc2CC3)o1,2.6*,11*,9.8*,4,3,3,1,11*
CC1(C)Cc2cccc(OCC(=O)OCC(=O)Nc3cccc(S(N)(=O)=O)c3)c2O1,-1,0,0,1,0,3,.,.
CC(C)n1nnnc1SCC(=O)NCCc1ccccc1,-1,5,1,4,0,0,.,.
